An excerpt weighted towards active compounds, which were near 6.2% of everything screened.
H9c2 protect: protects H9c2 cardiomyocytes from peroxide injury | H2O2 injury protection, ATPLite, 2 h | protection from H2O2 cell death, % at 20 µM | 360,000 tested, 0.63% active | AID 588492;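 active means compounds giving at least 50% protection of heart cells from peroxide-induced death in the single-dose screen, raw or plate-pattern-corrected value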;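 further: 0% = DMSO wells with peroxide and 100% = DMSO wells without peroxide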
GRIN3A LBD mod: modulates the human NR3A ligand-binding domain | NR3A LBD differential scanning fluorimetry, Tm shift; 0% = protein alone, 100% = glycine-bound protein | Tm shift relative to glycine control, % at 25 µM | 340,000 tested, 2.5% active | AID 1259313;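 active means melting temperature shift of at least 10% of the positive control shift, at one fixed dose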
NTR1 ag: NTR1 (human) agonism. P30989. NTR1-U2OS beta-arrestin-GFP spot imaging, agonist mode. activation, % at 20 µM. 330,000 tested, 0.17% active. AID 493036;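 active means activation at or above 40% of the spot to cytoplasm intensity ratio, with at least 20 cells analyzed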;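 further: 0% = DMSO without peptide and 100% = 100 nM NTR1 peptide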
Target sequence (P30989 whole entry, looked up): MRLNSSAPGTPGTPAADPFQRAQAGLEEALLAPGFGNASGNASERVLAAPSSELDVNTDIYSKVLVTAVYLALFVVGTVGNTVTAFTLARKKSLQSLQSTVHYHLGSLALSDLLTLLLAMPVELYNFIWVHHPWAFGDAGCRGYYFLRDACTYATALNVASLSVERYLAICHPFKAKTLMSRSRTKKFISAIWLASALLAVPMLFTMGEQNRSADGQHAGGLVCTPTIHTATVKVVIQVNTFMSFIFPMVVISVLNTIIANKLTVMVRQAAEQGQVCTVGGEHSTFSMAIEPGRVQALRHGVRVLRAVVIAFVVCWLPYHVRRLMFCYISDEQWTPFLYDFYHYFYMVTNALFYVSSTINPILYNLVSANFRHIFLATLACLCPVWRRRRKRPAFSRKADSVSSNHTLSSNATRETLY
SUMO Mot1 rescue: inhibitors of SUMOylation pathway: yeast Mot1-301 growth rescue; S. cerevisiae Mot1-301 growth rescue, ATP luminescence, 38.5C; percent above DMSO median, 100 means doubled; growth rescue, % at 18.8 µM; 320,000 tested, 1% active;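 active means every valid replicate shows activation above 250% relative to neutral control wells; inactive means the rest, any valid replicate at or below 250%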;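 further: OY570 slx delta 5 strain wells were the positive control but not used for scaling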
AI-2 QS modul: modulators of Vibrio harveyi AI-2 quorum sensing system. Vibrio harveyi JMH597 AI-2 luminescence/OD600 ratio, 9 h; hits give low values; strain lacks LuxN and CqsS sensors; 0 = neutral-control median. activity change, % at 7.5 µM. 300,000 tested, 0.4% active. AID 2094; in the data active means activity change below about -75%, passing the limit was not always enough;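 further: luminescence divided by OD600 gain over 9 h not by final OD600 alone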
AHR act: human AHR activation; P35869; AHR-responsive luciferase reporter cells, luminescence; activation, % at 5 µM; 320,000 tested, 2.5% active; AID 2796; in the data active means activation above about 47%;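 further: 0% = vehicle wells and 100% = reference agonist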
The depositor's hits bear a star.

Results for CC(C)Oc1ccc(-c2cc(=O)[nH]c(=O)[nH]2)cc1 ?
H9c2 protect: -5.5; GRIN3A LBD mod: 0.0; NTR1 ag: -0.9; SUMO Mot1 rescue: 0.2; AI-2 QS modul: 25.0; AHR act: 69.2*

Results for C#CCNC(=O)C1=C[C@@H](c2cn(C(C)=O)c3ccccc23)C[C@@H](OCc2ccc(CO)cc2)O1 ?
H9c2 protect: 9.1; GRIN3A LBD mod: -2.4; NTR1 ag: 1.3; SUMO Mot1 rescue: 2.1; AI-2 QS modul: 18.4; AHR act: 47.3*

How did Cc1ccc(O)c(NC(=S)NC(=O)c2ccccc2Cl)c1 do in these assays?
H9c2 protect: -3.5; GRIN3A LBD mod: -5.0; NTR1 ag: -0.1; SUMO Mot1 rescue: -8.3; AI-2 QS modul: -19.1; AHR act: 59.6*

Results for CN1c2ccccc2C(O)=C(C(=S)Nc2ccc(F)c(Cl)c2)S1(=O)=O ?
H9c2 protect: -27.7; GRIN3A LBD mod: 26.7*; NTR1 ag: 1.7; SUMO Mot1 rescue: -13.8; AI-2 QS modul: 41.9; AHR act: 51.5*

Results for CN(CC(=O)Nc1ccccc1Cl)C(=O)CCc1nc2ccccc2c(=O)[nH]1 ?
H9c2 protect: 64.0*; GRIN3A LBD mod: -2.6; NTR1 ag: -0.1; SUMO Mot1 rescue: -19.2; AI-2 QS modul: 10.6; AHR act: 2.6

What do the screens show for `CCCCCCN(C(=O)CCCCCN1C(=O)NC(c2ccc([N+](=O)[O-])cc2)C(C(=O)OCc2ccccc2)=C1C)C(C(=O)NCCCC)C1CCCCC1` (stereo not given)?
H9c2 protect: -3.7; GRIN3A LBD mod: 3.4; NTR1 ag: 1.8

Results for Cc1ccccc1C(=O)N/N=C/c1cccc2ccccc12 ?
H9c2 protect: -3.0; GRIN3A LBD mod: -2.7; NTR1 ag: 1.0; SUMO Mot1 rescue: 4.3; AI-2 QS modul: 22.4; AHR act: 22.7

Results for CCOC(=O)C1(C(=O)O)NC(=O)CC1c1ccccc1 (stereo not given) ?
H9c2 protect: 1.1; GRIN3A LBD mod: 12.1*; NTR1 ag: 0.4; SUMO Mot1 rescue: -4.3; AI-2 QS modul: 9.5; AHR act: -2.5

How did CCN(CC(=O)Nc1c(F)cccc1F)C(=O)CCCc1nc2ccccc2c(=O)[nH]1 do in these assays?
H9c2 protect: 26.4; GRIN3A LBD mod: -1.9; NTR1 ag: -0.3; SUMO Mot1 rescue: -16.8; AHR act: 1.7

Results for O=C(CCCN1C(=O)/C(=C/c2ccccc2)SC1=S)Nc1cccc(O)c1 ?
H9c2 protect: -8.8; GRIN3A LBD mod: 11.7*; NTR1 ag: 0.8; SUMO Mot1 rescue: -12.3; AI-2 QS modul: 21.3; AHR act: -0.2

Results for CC(C)(C)c1ccc(C(=O)NCCC(=O)Nc2cc(Cl)ccc2N2CCOCC2)cc1 ?
H9c2 protect: -7.4; GRIN3A LBD mod: -6.1; NTR1 ag: 17.8; SUMO Mot1 rescue: -11.1; AHR act: 6.4

Results for COc1cc(/C=C/C(=O)O)ccc1OS(=O)(=O)c1ccc(C)cc1 ?
H9c2 protect: 1.0; GRIN3A LBD mod: -1.6; NTR1 ag: 0.1; SUMO Mot1 rescue: -0.8; AI-2 QS modul: 22.5; AHR act: -0.1

Results for O=C(NCCCl)C1Cc2c(ccc3ccccc23)O1 (stereo not given) ?
H9c2 protect: -5.2; GRIN3A LBD mod: -3.1; NTR1 ag: -0.3; SUMO Mot1 rescue: active; AI-2 QS modul: -6.7; AHR act: 2.4

How did COc1cc(OC)cc(C(=O)NCC(=O)OCC(=O)c2cc(C)n(Cc3ccco3)c2C)c1 do in these assays?
H9c2 protect: -9.4; GRIN3A LBD mod: 18.6*; NTR1 ag: 4.2; SUMO Mot1 rescue: -2.8; AI-2 QS modul: 8.8; AHR act: -2.2

How did Cc1cnc(C(=O)OCC(=O)Nc2cc(Cl)cc(Cl)c2)cn1 do in these assays?
H9c2 protect: -0.5; GRIN3A LBD mod: 13.2*; NTR1 ag: 0.2; SUMO Mot1 rescue: -0.3; AI-2 QS modul: -17.5; AHR act: 1.2

What do the screens show for `COc1ccc(-c2cc(-c3nc4ccccn4c3NCc3ccccc3)ccc2OC)cc1`?
H9c2 protect: -27.3; GRIN3A LBD mod: -24.8; NTR1 ag: 19.1; SUMO Mot1 rescue: 57.2; AHR act: -6.7

Results for CC1=CC(C)(C)NC(=S)N1c1ccc(N(C)C)cc1 ?
H9c2 protect: 5.1; GRIN3A LBD mod: -0.5

How did COc1ccc(CC(=O)NNC(=O)c2cc(C)oc2C)cc1OC do in these assays?
H9c2 protect: 4.1; GRIN3A LBD mod: -3.2; NTR1 ag: 0.7; SUMO Mot1 rescue: -4.1; AI-2 QS modul: 11.2; AHR act: 0.1

How did O=C(/C=C/c1cccc([N+](=O)[O-])c1)NCCSCc1ccc(Cl)cc1 do in these assays?
H9c2 protect: -2.4; GRIN3A LBD mod: 4.6; NTR1 ag: 0.0; SUMO Mot1 rescue: 15.8; AI-2 QS modul: 2.5; AHR act: 1.7

Results for CC(=O)c1ccc(OCc2ncc(C(F)(F)F)cc2Cl)cc1 ?
H9c2 protect: 24.4; GRIN3A LBD mod: -1.7; NTR1 ag: 1.9; SUMO Mot1 rescue: -4.1; AI-2 QS modul: -2.6; AHR act: -2.8

Results for CSC[C@H]1CN(Cc2cccnc2)C(=O)[C@@H]1CC(=O)Nc1ccc(Br)cc1 ?
H9c2 protect: -2.9

How did COC(=O)c1ccccc1NC(=O)COC(=O)CO/N=C(\C)c1ccc2c(c1)OCO2 do in these assays?
H9c2 protect: 3.3; GRIN3A LBD mod: -1.6; NTR1 ag: 0.8; SUMO Mot1 rescue: 3.1; AI-2 QS modul: 9.5; AHR act: -2.3

Results for Cc1cc(NC(=O)c2ccc(Cl)cc2)no1 ?
H9c2 protect: -14.9; GRIN3A LBD mod: 2.8; NTR1 ag: -0.6; SUMO Mot1 rescue: 7.9; AI-2 QS modul: 30.9; AHR act: -0.9

Results for CC1CCC(NC(=O)c2cc(Cl)nc3ccccc23)CC1 (stereo not given) ?
H9c2 protect: 1.9; GRIN3A LBD mod: -0.2; NTR1 ag: -0.1; SUMO Mot1 rescue: -0.4; AHR act: 29.0

How did CC(=O)Nc1ccc2c(c1)Cc1cc(N3C(=O)C=CC3=O)ccc1-2 do in these assays?
H9c2 protect: -20.1; GRIN3A LBD mod: 24.0*

How did CCCOC(=O)c1ccc(Oc2cn[nH]c2-c2ccc(OCC(=O)NN)cc2O)cc1 do in these assays?
H9c2 protect: -8.7; GRIN3A LBD mod: -7.3; NTR1 ag: 4.7; SUMO Mot1 rescue: 23.4; AI-2 QS modul: 9.3; AHR act: 7.6

How did CC(Sc1ccc2c(c1)OCCO2)C(=O)Nc1ccc2c(c1)OCO2 (stereo not given) do in these assays?
H9c2 protect: 1.1; GRIN3A LBD mod: -0.6; NTR1 ag: -1.1; SUMO Mot1 rescue: 8.5; AI-2 QS modul: 9.8; AHR act: 5.3

Results for C=CCNc1oc(-c2ccc(Cl)cc2)nc1C#N ?
H9c2 protect: 51.7*; GRIN3A LBD mod: -7.0; NTR1 ag: 3.9; AHR act: 7.2

Results for O=C(CCN1C(=O)/C(=C/c2cccs2)SC1=S)Nc1ccccc1O ?
H9c2 protect: -15.2; GRIN3A LBD mod: 15.5*; NTR1 ag: 2.7; SUMO Mot1 rescue: -12.5; AI-2 QS modul: 9.9; AHR act: 0.6

How did O=C(Nc1cccc(S(=O)(=O)N2CCCC2)c1)c1ccccc1OC(F)F do in these assays?
H9c2 protect: 1.3; GRIN3A LBD mod: 0.7; NTR1 ag: 0.0; SUMO Mot1 rescue: -8.8; AI-2 QS modul: -0.2; AHR act: 7.2

Results for COc1cccc2c1C(=O)c1ccc3ccccc3c1C2=O ?
H9c2 protect: -2.5; GRIN3A LBD mod: 1.3; NTR1 ag: 5.5; SUMO Mot1 rescue: -1.9; AI-2 QS modul: 4.6; AHR act: 61.9*
